Assay outcomes from PubChem BioAssay.
MCL1 BIM primary – inhibitors of MCL1 binding to BIM-BH3, primary screen, biochemical, fluorescence polarization; Induced myeloid leukemia cell differentiation protein Mcl-1 (Homo sapiens), Q07820; GST-MCL1 / FITC-Bim-BH3 fluorescence polarization; inhibition, % at 10.9 µM; 320,000 tested, 0.68% active;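 active means inhibition above the mean inhibition of all tested compounds plus 3 SD, set per campaign, cut at about 40% in these data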;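 further: higher means more loss of mP so more displacement of Bim peptide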
Target sequence (Q07820 whole entry, looked up): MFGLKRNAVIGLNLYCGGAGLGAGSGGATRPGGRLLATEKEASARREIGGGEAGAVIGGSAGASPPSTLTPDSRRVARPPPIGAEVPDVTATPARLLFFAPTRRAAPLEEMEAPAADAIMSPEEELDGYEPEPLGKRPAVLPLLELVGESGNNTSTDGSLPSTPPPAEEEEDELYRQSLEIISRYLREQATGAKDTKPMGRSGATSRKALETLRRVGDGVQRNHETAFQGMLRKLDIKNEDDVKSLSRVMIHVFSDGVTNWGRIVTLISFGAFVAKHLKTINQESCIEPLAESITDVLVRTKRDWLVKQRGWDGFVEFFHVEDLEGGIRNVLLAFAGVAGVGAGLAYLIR
GLD-1 RNA inh – GLD-1/TGE RNA complex disruptors, primary screen, biochemical, fluorescence polarization. 320,000 tested, 0.44% active. Female germline-specific tumor suppressor gld-1 (Caenorhabditis elegans), Q17339. purified GLD-1 + fluorescein TGE RNA. AID 2280, 2010. inhibition, % at 5.96 µM;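 active means percent inhibition above a per-plate cutoff, the plate mean of test compounds plus 3 SD, cut at about 30% in these data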
Mcl1 Noxa PPI – Mcl-1/Noxa binding inhibitors, primary screen, biochemical, TR-FRET, 1536-well | Induced myeloid leukemia cell differentiation protein Mcl-1 (Homo sapiens), Q07820 | 220,000 tested, 1.5% active | TR-FRET Mcl-1/Noxa peptide binding, 2 h | inhibition, % at 21.7 µM;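 active means compounds that cut the protein-peptide binding signal by more than 50% relative to plate controls in a single-dose test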;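 further: His-tagged Mcl-1 with rhodamine Noxa BH3 peptide and terbium anti-His antibody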
BCLXL inh – inhibitors of human Bcl-xL, primary screen, biochemical, fluorescence polarization, HTS | Bcl-2-like protein 1 (Homo sapiens), Q07817 | GST-Bcl-xL / FITC-Bim BH3 peptide fluorescence polarization | inhibition, % at 10.9 µM | 320,000 tested, 0.7% active | AID 2129, 2009;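 active means inhibition above the mean of all tested compounds plus 3 SD, cutoff set per campaign, cut at about 30% in these data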;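 further: inhibitors lower millipolarization by displacing the labeled peptide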
Mcl1-Bid inh – Mcl-1/Bid binding inhibitors, primary screen, biochemical, TR-FRET, 1536-well. TR-FRET Mcl-1/Bid-Dy647 peptide binding. Induced myeloid leukemia cell differentiation protein Mcl-1 (Homo sapiens), Q07820. inhibition, % at 21.7 µM. 220,000 tested, 0.97% active;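 active means compounds that cut the binding signal by more than half at the single screening dose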;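 further: His-tagged Mcl-1 with europium anti-His antibody binding Bid BH3 peptide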
Mcl-1 Bim block – inhibitors of Bim peptide binding to Mcl-1, primary screen, biochemical, bead-based flow cytometry, multiplex | Bim peptide-Mcl-1 binding | inhibition, % at 10 µM | 190,000 tested, 0.1% active; in the data active means inhibition above about 40%
Of the large screens only hits and unclear results are named; the others gave an inactive call. An excerpt weighted towards active compounds, which were near 2.3% of everything screened.

COc1ccc2[nH]cc(CCNCc3cccnc3)c2c1	none (no result: Mcl1 Noxa PPI, Mcl1-Bid inh, Mcl-1 Bim block)
COc1ccc(N2C(=O)/C(=C/c3cccs3)C(=O)NC2=S)cc1	Mcl1 Noxa PPI 61.7 (no result: Mcl-1 Bim block)
c1ccc(P(c2ccccn2)c2ccccn2)cc1	none
COc1ccc(N2C(=O)/C(=C/C=C/c3ccccc3[N+](=O)[O-])C(=O)NC2=S)cc1	Mcl1 Noxa PPI 88.6, Mcl1-Bid inh 82.6 (no result: MCL1 BIM primary, GLD-1 RNA inh, BCLXL inh)
COCC(C)OC(=O)c1c(N)n(Cc2ccco2)c2nc3ccccc3nc12 (configuration not stated)	GLD-1 RNA inh 38.6, BCLXL inh 34.1
CCCNC(=O)N1[C@H]2CC[C@@H]1C(C(=O)OC)=C(c1ccc3ccccc3c1)C2	none (no result: Mcl1 Noxa PPI, Mcl1-Bid inh, Mcl-1 Bim block)
CC(=O)C1C2c3ccccc3OC1(C)N=c1s/c(=C/c3cnn(C)c3)c(=O)n12 (configuration not stated)	none
CCC1(CC)C(=O)N(C)C(=O)NC1=NC	none (no result: Mcl-1 Bim block)
O=c1cccc2n1C[C@H]1C[C@@H]2CN2CCCC[C@@H]12	none (no result: Mcl-1 Bim block)
CCCCP(=O)(O)c1ccccc1	none
Nc1c(C(=O)NCc2ccco2)c2nc3ccccc3nc2n1Cc1ccccc1	none
CCOC(=O)c1c(N)n(Cc2ccco2)c2nc3ccccc3nc12	GLD-1 RNA inh 62.4, BCLXL inh 43.2
O=C1CN=C(c2ccccc2)c2c(sc3c2CCCC3)N1	none (no result: Mcl1 Noxa PPI, Mcl1-Bid inh, Mcl-1 Bim block)
Nc1c(C(=O)NCc2ccco2)c2nc3ccccc3nc2n1CCN1CCOCC1	none
Cc1cccc(N2C(=O)/C(=C/N3CCN(C(=O)c4ccco4)CC3)C(=O)NC2=S)c1	Mcl1 Noxa PPI 62
CC(C)C[C@H]1C(=O)N2CCCC2[C@]2(O)O[C@](NC(=O)[C@@H]3C=C4c5cccc6[nH]cc(c56)CC4N(C)C3)(C(C)C)C(=O)N12 (some centres not stated)	MCL1 BIM primary 194, GLD-1 RNA inh 117, BCLXL inh 152
Nc1ccc2c(c1)Cc1ccccc1-2	Mcl1 Noxa PPI 54.5
Cc1cc(C)c(Cn2c(C(=O)O)c(C=O)c3ccccc32)c(C)c1	none
Nc1c(C(=O)NCc2ccco2)c2nc3ccccc3nc2n1Cc1ccc(F)cc1	Mcl1 Noxa PPI 65, Mcl1-Bid inh 53
CCOC(=O)[C@@]1(C#N)[C@@H]2C=CC(C(N)=O)=CN2[C@@H](C(N)=O)[C@@H]1c1cccc(Cl)c1	BCLXL inh 38
Oc1ccc(C2=CCNCC2)cc1O	none (no result: Mcl1 Noxa PPI, Mcl1-Bid inh, Mcl-1 Bim block)
CN(C)c1ccc(NC(=O)CN2C(=O)CN=C(c3ccccc3)c3cc(Cl)ccc32)cc1	Mcl1 Noxa PPI 78
COc1ccc(CN2C(=O)NC(=O)/C(=C/c3ccc([N+](=O)[O-])s3)C2=O)cc1	Mcl1 Noxa PPI 65.0 (no result: Mcl-1 Bim block)
COc1ccc(CN2C(=O)NC(=O)/C(=C\c3ccco3)C2=O)cc1	none
COc1ccc(N2C(=O)/C(=C/c3ccc(N(C)C)o3)C(=O)NC2=S)cc1	none (no result: Mcl1 Noxa PPI, Mcl1-Bid inh, Mcl-1 Bim block)
Cc1ccc(S(=O)(=O)N[C@@H](CCCCN)C(=O)CCl)cc1	BCLXL inh 31.9 (no result: Mcl1 Noxa PPI, Mcl1-Bid inh, Mcl-1 Bim block)
O=c1c2ccccc2nc(-c2ccco2)n1-c1cccnc1	Mcl1 Noxa PPI 97.2
COC(=O)C1=Nc2ccccc2/C1=C\c1c(O)n(-c2ccc(OC)cc2)c(=O)[nH]c1=O	Mcl1 Noxa PPI 53.0
COc1ccc(NC(=O)N2C[C@@H]3C[C@@H](C2)c2cccc(=O)n2C3)c(OC)c1	none (no result: Mcl1 Noxa PPI, Mcl1-Bid inh, Mcl-1 Bim block)
COc1ccccc1/C=C1\C(=O)NC(=S)N(c2ccccc2)C1=O	none (no result: Mcl1 Noxa PPI, Mcl1-Bid inh, Mcl-1 Bim block)
Cc1ccccc1NC(=O)c1cc(-c2ccccc2)n(CCCN2CCOCC2)c1C	Mcl1-Bid inh 63.3 (no result: Mcl-1 Bim block)
COc1cccc(N2C(=O)NC(=O)/C(=C/c3ccc([N+](=O)[O-])s3)C2=O)c1	Mcl1 Noxa PPI 61.4 (no result: Mcl-1 Bim block)
